Reference: PubChem BioAssay
Unmarked numbers belong to inactive results. The source made the active and inactive calls.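 How the source made its calls: active means inhibition above 50%; inactive means the rest.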

Test: human hepatoma cell viability loss – ATP luminescence, cytotoxicity control for P. falciparum antimalarial project, primary screen (AID 2303);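 further: 0% = DMSO wells and 100% = digitonin-killed cells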
Conditions: HepG2 viability, 24-48 h, at 10 µM, stronger effect = higher value

SMILES	inhibition
COc1cc2nc(C)nc(Nc3ccc(Oc4ccccc4)cc3)c2cc1OC	-8%
Cc1ccc(CN(Cc2ccc(C(=O)N(C)C)cc2)Cc2ccc3c(c2)OCCO3)cc1C	10%
Cc1cc(CN2CC[C@H](NC(=O)c3ccc(Cl)c(Cl)c3)C2)ccc1OCCCN(C)C	41%
O=C(Nc1cccc(-c2csc(-c3nc4ccccc4[nH]3)c2)c1)c1ccoc1	36%
CCC[C@@H]([C@@H](CC1CCCCC1)C(=O)NC(C(=O)Nc1nccs1)C(CC)c1ccccc1)N(O)C=O (stereo partly specified)	50% (active)
FC(F)(F)c1ccc2nc(-c3ccc(-c4ccc(CNCc5cnn(-c6ccccc6)n5)cc4)s3)[nH]c2c1	27%
CN1CCN(CC(=O)Nc2cccc(-c3cccc(-c4nc5ccc(F)cc5[nH]4)c3)c2)CC1	16%
CN(C)c1ccc(CN2CCC(NC(=O)c3ccc(-c4ccc(N(C)C)cc4)s3)CC2)cc1	24%
CN1CCC(NCc2cccc(-c3ccc(S(=O)(=O)NCCN4CCCC4)s3)c2)CC1	10%
CC(C)Oc1cccc(-c2ccc(C(=O)NCC3CCCN(Cc4cccc(C(F)(F)F)c4)C3)s2)c1 (stereo unspecified)	10%
Cc1cc(NN=Cc2ccc(F)cc2)c2cccc(C)c2n1	7%
N#Cc1cccc(Nc2nccc(NCC(O)c3ccc(C(F)(F)F)cc3)n2)c1 (stereo unspecified)	23%
NC(=NCCc1ccccc1Cl)c1ccc2ccccc2c1	25%
CCOC(=O)c1cncc(/C=C/c2cc(C)cnc2N)c1	4%
O=[N+]([O-])c1cccc(CNCC2CCN(Cc3ccc(C(F)(F)F)cc3)CC2)c1	7%
CCOC(=O)COc1cccc(CNc2ccc3nc(N)nc(N)c3c2)c1	18%
CS(=O)(=O)c1ccc(CCNCc2ccc(-c3ccc(CN(C(=O)C4CCCC4)C4CCN(Cc5ccccc5)CC4)cc3)nc2)cc1	24%
CNS(=O)(=O)CCNCc1ccc(-c2ccc3ncnc(Nc4ccc(OCc5ccccc5)cc4)c3c2)o1	19%

SMILES	inhibition
CC(C)c1ccc(NC(=O)c2ccc(C(=O)NCC3CCN(CC4CCCCC4)CC3)cc2)cc1	26%
CCCNCc1ccc(-c2ccc(CN(CCOC)C(=O)c3cscn3)cc2)nc1	13%
CCNc1cc(C(=O)N[C@@H](Cc2ccccc2)[C@H](O)CN[C@H](C)C(C)(C)C)cc(N2CCCCS2(=O)=O)c1	4%
O=C(Nc1ccc(C(=O)N2CCN(CCN3CCN(c4cccc(C(F)(F)F)c4)CC3)CC2)cc1)c1ccc(C(F)(F)F)cc1	39%
O=C(/C=C/c1ccc(Cl)c(Cl)c1)N1CCN(C(=O)Nc2ccc(C(F)(F)F)cc2)CC1	47%
Cc1[nH]c(C)c(-c2ccc(-c3ccc(F)cc3)nc2)c(=O)c1Br	15%
Cc1nc(N)nc(N)c1OCCCOc1ccccc1Br	57% (active)
FC(F)(F)c1ccc2nc(-c3cccc(-c4ccc(CNCC5CCCO5)cc4)c3)[nH]c2c1 (stereo unspecified)	29%
Cc1noc(C)c1-c1cccc(CNCc2ccc(-c3ccc(-c4nc5c(C)cccc5[nH]4)cc3)cc2)c1	28%
Cc1cc(C2CCN(CCCCNC(=O)c3ccc(-c4ccc(C(F)(F)F)cc4)cc3)CC2)c(C)cc1OCCO	31%
COC(=O)c1cccc(CN(CCC(O)(C(F)(F)F)C(F)(F)F)C(=O)CC2CCCC2)c1	-1%
Cc1[nH]c(C)c(-c2ccc(-c3ccccc3C(F)(F)F)nc2)c(=O)c1Br	-3%
CCNc1cc(C(=O)N[C@@H](Cc2ccccc2)[C@H](O)CNCc2cc(C#N)ccc2OC)cc(N2CCCC2=O)c1	-1%
CO/C(=C\C=C\c1cc2cc(Cl)c(Cl)cc2[nH]1)C(=O)NCCCNC12CC3CC(CC(C3)C1)C2	29%
O=c1[nH]c2ccc(Nc3nccc(NCCc4ccccc4)n3)cc2[nH]1	-1%
COc1ccc2nccc([C@@H](O)CN3CCC(NCc4ccc5c(c4)NC(=O)CO5)CC3)c2c1	1%
CCOC(=O)c1ccc(NC(=O)Nc2ccc(-c3ccc(-c4nc5ccc(C(F)(F)F)cc5[nH]4)cc3)cc2)cc1	20%
Cc1cccc2[nH]c(-c3ccc(-c4cccc(CN5CCCC5CN)c4)cc3)nc12 (stereo unspecified)	7%
